For part of these data: Measured potencies and affinities stand elsewhere.
Legend:
Staphylococcus aureus = test: Antibacterial activity against Staphylococcus aureus MRSA ATCC 43300 (CO-ADD:GP_020); MIC in CAMBH media using NBS plates, by Resazurin F(560/590); type: functional; conditions: Concentration 20 uM, ASSAY_TEST Inhibition of Bacterial Growth, detection method Resazurin, Fluorescence (ex560/em590), MEDIA CAMHB, plate type 384well, CORNING #3640, time 18 hr
Acinetobacter baumannii = test: Antibacterial activity against Acinetobacter baumannii ATCC 19606 (CO-ADD:GN_034); MIC in CAMBH media using NBS plates, by Resazurin F(560/590); type: functional; conditions: Concentration 20 uM, ASSAY_TEST Inhibition of Bacterial Growth, detection method Resazurin, Fluorescence (ex560/em590), MEDIA CAMHB, plate type 384well, CORNING #3640, time 18 hr
Escherichia coli = test: Antibacterial activity against Escherichia coli ATCC 25922 (CO-ADD:GN_001); MIC in CAMBH media using NBS plates, by Resazurin F(560/590); type: functional; conditions: Concentration 20 uM, ASSAY_TEST Inhibition of Bacterial Growth, detection method Resazurin, Fluorescence (ex560/em590), MEDIA CAMHB, plate type 384well, CORNING #3640, time 18 hr
Klebsiella pneumoniae = conditions: Concentration 20 uM; ASSAY_TEST Inhibition of Bacterial Growth; detection method Absorption (OD600); MEDIA CAMHB; plate type 384well; NBS; CORNING #3640; time 18 hr
Candida albicans = conditions: 20 µM
Cryptococcus neoformans = conditions: Concentration 20 uM; ASSAY_TEST Inhibition of Fungal Growth; detection method Resazurin; Absorption (OD600-OD570); plate type 384well; NBS; CORNING #3640

Compound	Inhibition (Staphylococcus aureus)	Inhibition (Acinetobacter baumannii)	Inhibition (Escherichia coli)	Inhibition (Klebsiella pneumoniae)	Inhibition (Candida albicans)	Inhibition (Cryptococcus neoformans)
COc1cc2c(cc1OC)C(=O)Cc1ccc3c(c1CN(C)CC2)OCO3	7.05%	12.34%	18.89%	9.37%	-0.52%	-7.07%
CC(C)(C)N=C(S)NC(C)(C)C	10.55%	-9.16%	4.33%	8.8%	1%	-0.12%
CC(=O)OCCN1c2ccccc2Sc2cnccc21	-12.23%	-1.85%	-8.04%	5.46%	1.65%	-8.61%
c1ccc2c(c1)Nc1ccncc1S2	6.69%	-7.03%	3.1%	3.6%	2.27%	-9.93%
COC(=O)c1cc(C)nc2c(C)cc3[nH]c4ccccc4c3c12	-3.37%	-0.23%	-15.24%	17.6%	8.78%	0.02%
O=C1NC(=O)C(Cc2ccccc2)(c2cccnc2)N1 (stereo not given)	33.81%	2.65%	15.22%	9.85%	7.24%	16.94%
Nc1c(Cl)ncnc1NCCO	-0.51%	-7.14%	3.3%	8.13%	2.14%	-0.36%
O=[N+]([O-])c1ccccc1CSc1nc(O)c2nc[nH]c2n1	26.98%	9.09%	5.06%	15.06%	1%	-13.62%
N#CCS(=O)(=O)c1cccc[n+]1[O-]	7.02%	-20.49%	18.56%	15.26%	4.91%	-4.09%
Cc1ccc(S(=O)(=O)CCOC(=O)CNC(=O)OCc2ccccc2)cc1	0.28%	8.19%	0.72%	12.65%	2.97%	-8.5%
CC1CCC(C(C)C)C(NC(=O)c2ccncc2)C1 (stereo not given)	7.04%	-17.65%	6.28%	10.65%	-0.85%	-11.13%
C=CCNC(S)=Nc1c(N)n(C)c(=O)n(C)c1=O	11.89%	5.83%	-15.58%	18.14%	8.36%	18.71%
Oc1ccc2ccc3[nH]cnc3c2c1	14.46%	-12.2%	3.66%	6.42%	-0.74%	-8.68%
O=c1oc2c(cc1O)oc(=O)c1cc(O)c(O)c(O)c12	7.4%	17.2%	5.53%	31.38%	14.8%	-7.17%
S=C1SCN(CCc2ccccc2)CN1CCc1ccccc1	-3.89%	1.92%	3.19%	4.28%	31.3%	-3.46%
OC(COc1ccc(Cl)cc1)CN1CCN(c2cccc(Cl)c2)CC1 (stereo not given)	15.95%	-3.41%	10.45%	10.9%	-0.89%	-14.11%
O=C1NC(=O)C2(CCc3ccccc32)N1 (stereo not given)	-0.71%	-7.84%	5.32%	9.04%	4.28%	0.2%
O=[N+]([O-])c1nc[nH]c1/C=C\c1ccccc1	6.19%	-12.82%	5.35%	8.67%	3.47%	10.56%
CCOC(=O)/C(=N\O)C1=CSC2=NNC(C)(C)N12	3.63%	-13.67%	6.92%	9.3%	5.91%	-6.65%
CCOC(=O)C(C#N)C(=N)C1C(=O)OC2CCCCC21 (stereo not given)	5.44%	-19.8%	15.65%	4.77%	-2.13%	-12.86%
O=c1cc2oc3cc(O)c(O)cc3c(-c3ccccc3O)c-2cc1O	-11.77%	-19.46%	15.45%	16.39%	44.4%	-6.63%
CC(C)(C)c1ccc(OC(=O)c2ccccc2)cc1	-7.46%	6.71%	7.42%	8.33%	9.75%	-15.41%
O=C(Nc1cccc(-c2ccccc2)c1)N1CCN(C(=O)Nc2cccc(-c3ccccc3)c2)CC1	26.71%	-7.47%	7.55%	6.58%	-1.22%	-2.57%
CN1CCC(=C2c3ccccc3C(O)c3ccccc32)CC1 (stereo not given)	1.61%	-19.91%	15.16%	2.29%	0.03%	-16.59%
CCCCn1c(OC(=S)N(CC)CC)cc(C)nc1=S	3.12%	15.13%	-6.8%	13.25%	7.15%	-2.34%
